Test results as given in ChEMBL document CHEMBL1157539, “Thousands of chemical starting points for antimalarial lead identification” (Nature, 2010).

How the values were obtained:
Type in all cases: functional
[1] = test system: Plasmodium falciparum; assay: GSK_TCMDC: Inhibition of Plasmodium falciparum 3D7 in whole red blood cells, using parasite LDH activity as an index of growth. Test compounds present at 2uM
[2] = test system: Plasmodium falciparum; assay: GSK_TCMDC: Inhibition of Plasmodium falciparum Dd2 in whole red blood cells, using parasite LDH activity as an index of growth. Test compounds present at 2uM
[3] = test system: HepG2; assay: GSK_TCMDC: Percent inhibition of human HepG2 cell line. Test compounds present at 10uM.

Compound | Inhibition [1] [%] | Inhibition [2] [%] | Inhibition [3] [%]
COc1cc(C=C(C2=NC(=O)CS2)c2nc3cccnc3n2C)ccc1O | 89 | 48 | 7
COc1ccc(CCNc2nc(NCCc3cnc[nH]3)nc(NCc3cccc4ccccc34)n2)cc1OC | 98 | 16 | 2
COc1cc2nc(C)nc(Nc3ccc(Oc4ccccc4)cc3)c2cc1OC.Cl | 100 | 72 | 0
Cc1cc2c(cc1C(F)(F)F)N(C(=O)Nc1cc(OCCN(C(C)C)C(C)C)cc(C(F)(F)F)c1)CC2.Cl | 100 | 86 | 42
OC1(c2ccccc2)c2cc(Cl)ccc2OC1c1nc2c(Cl)ccc(Cl)c2o1 (centres undefined) | 98 | 89 | 7
O=C(Nc1ccc(OC2CCN(Cc3ccc(F)cc3)CC2)c(Cl)c1)c1ccccc1.O=C(O)C(F)(F)F | 90 | 89 | 16
CCNCc1ccc(-c2cc3ncnc(Nc4ccc(OCc5cccc(F)c5)c(Cl)c4)c3s2)[nH]1 | 100 | 74 | 22
O=C(c1cc(-c2ccco2)n[nH]1)N1CCN(S(=O)(=O)c2ccc(Br)cc2)CC1 | 95 | 90 | 1
COc1ccc(S(=O)(=O)NC2CCN(c3ccnc4cc(Cl)ccc34)C2)cc1.O=C(O)C(F)(F)F (centres undefined) | 100 | 86 | 12
CC1(C)NC(N)=NC(=N)N1OCc1ccc(-c2ccccc2)cc1 | 95 | 97 | 64
CN1CCC(C(=O)Nc2cccc(-c3ccc(-c4nc5ccccc5[nH]4)cc3)c2)CC1 | 82 | 15 | 7
CC(C)C[C@@H](/C=N/N1CCNC1=O)NC(=O)[C@H](CC(C)C)NC(=O)c1ccc(OCCN2CCOCC2)cc1 | 97 | 89 | 21
CS(=O)(=O)CCNCc1ccc(-c2ccc3c(Nc4ccc(Oc5ccccn5)cc4)ccnc3c2)o1 | 100 | 99 | 0
COc1cc2cc(C(=O)Nc3ccccc3)c(N)nc2cc1OC | 90 | 0 | 0
Cc1cc(N2CCCC2)nc(Nc2ccc(NC(=O)c3ccccc3C)cc2)n1 | 100 | 40 | 22
NC(=O)COc1c(C2CCN(CCCCNC(=O)c3ccc(-c4ccc(Cl)cc4)c(O)c3)CC2)ccc2c1CCCC2 | 100 | 72 | 97
CN1CCC(N(Cc2ccc(N3CCN(Cc4c[nH]c5ccc(Cl)cc45)CC3)nc2)C2CC2)CC1 | 100 | 76 | 96
O=C(Nc1ccc2c(c1)OCO2)NC1CCN(c2ccnc(NCc3ccc(F)cc3)n2)CC1 | 88 | 15 | 33
Br.CC1(C)NC(N)=NC(=N)N1OCCc1cccc2ccccc12 | 95 | 97 | 57
CN(C)c1ccc(-c2csc(C(=O)NCC3CCN(CCC(C)(C)C)C3)c2)cc1.O=C(O)C(F)(F)F (centres undefined) | 87 | 16 | 29
CCCCCC(C)N/C(=N/c1ccccc1Br)Nc1ccc(C#N)cc1O (centres undefined) | 98 | 95 | 2

Compound | Inhibition [1] [%] | Inhibition [2] [%] | Inhibition [3] [%]
Cc1nc(-c2cccc(C(=O)N(Cc3cncn3Cc3cccc(C(F)(F)F)c3)CC3CC3)c2)cs1 | 97 | 17 | 7
COc1cc(C2=NN(S(=O)(=O)c3c(C)cc(C)cc3C)CCCC2)ccc1Cl | 85 | 76 | 9
CCN(CC)CC(O)Cc1c2ccc([N+](=O)[O-])cc2nc2cc(OC)c(OC)cc12 (centres undefined) | 100 | 37 | 41
O=C1NC(c2ccc(N3CCCCCC3)cc2)Nc2ccccc21 (centres undefined) | 96 | 96 | 19
CC1CN(Cc2cccc(F)c2)CCN1c1ccc(NC(=O)c2ccc(F)cc2)cc1.O=C(O)C(F)(F)F (centres undefined) | 96 | 92 | 0
COc1ccc2[nH]c(C)cc(=NN=Cc3ccc(F)cc3)c2c1 | 100 | 99 | 5
Cc1noc(NC(=O)c2sc3ccccc3c2O)c1C | 90 | 50 | 0
CCCc1cc(OC)c(CC2c3cc(O)c(Cl)cc3CCN2C)cc1OC.Cl (centres undefined) | 100 | 99 | 19
O=C(NC1CCCCCC1)C1CCCN(C(=O)c2ccc(O)c(-c3ccc(Cl)c(Cl)c3)c2)C1 (centres undefined) | 98 | 21 | 5
Cc1noc(-c2ccccc2)c1NC(=O)N1CCN(CCCCCCNC(=O)/C=C/c2ccc(Cl)c(Cl)c2)CC1 | 95 | 1 | 6
Clc1ccc2c(NN=Cc3cccnc3)ccnc2c1 | 100 | 86 | 0
Cc1nc(N)nc(N)c1-c1ccc(Br)c([N+](=O)[O-])c1 | 95 | 2 | 64
CCCc1ccc(C(=O)N2C(c3nccs3)C(C(N)=O)CC2(CC(C)C)C(=O)O)cc1 (centres undefined) | 94 | 80 | 16
CCCCCc1ccc(NC(=O)Nc2ccc(Cn3ncc(N4CCCNCC4)c(Cl)c3=O)cc2)cc1.O=C(O)C(F)(F)F | 87 | 23 | 15
COc1ccccc1Cc1nc2ccccc2nc1SCC(=O)Nc1cccc(C(F)(F)F)c1 | 97 | 91 | 8
COc1ccc(CCNCC(O)COc2nccc3c(S(=O)(=O)N4CCCNCC4)cccc23)cc1OC.Cl (centres undefined) | 96 | 0 | 59
Cc1cc(OCC2CCCO2)c2cc(NC(=O)C(=O)Nc3ccc4nc(C)cc(OCC5CCCO5)c4c3)ccc2n1 (centres undefined) | 96 | 32 | 7
O=C(NCc1cccc(C(F)(F)F)c1)[C@@H]1CCCN1C(=O)c1ccc(O)c(-c2ccc(Cl)c(Cl)c2)c1 | 99 | 97 | 0
Nc1ncc(-c2ccccc2)cc1/C=C/c1cccnc1 | 91 | 9 | 33
Cl.N#Cc1ccc(NC(=O)c2ccc(Cc3ccc4c(c3)CCN(C3CCC3)CC4)cn2)cc1 | 91 | 2 | 66
O=C(/C=C/c1ccc(Cl)c(Cl)c1)NCCCCCN1CCC(NC(=S)Nc2ccc(Cl)cc2Cl)CC1 | 99 | 47 | 53

Compound | Inhibition [1] [%] | Inhibition [2] [%] | Inhibition [3] [%]
COc1ccc2nccc(NC(=O)C3(O)CCC(NCc4ccc5c(c4)NCCS5)CC3)c2n1.Cl (centres undefined) | 93 | 64 | 1
COc1ccc(C2NCCc3c2[nH]c2ccccc32)cc1CN1CCN(c2ccc(F)cc2)CC1.Cl (centres undefined) | 97 | 56 | 37
CCOC(=O)CCCc1cc(NC2CCN(C)CC2)nc(Nc2ccc(OC)cc2)n1 | 99 | 17 | 41
COc1ccc(Nc2nccc(N3CCC(NC(=O)C(C)c4ccc(Cl)cc4)C3)n2)cc1 (centres undefined) | 85 | 97 | 35
CCCCSc1c(CNCCCCCCNCc2ccc3ccccc3c2SCCCC)ccc2ccccc12.CS(=O)(=O)O | 93 | 62 | 99
CCOCCCn1c(=N)c(C(=O)NCc2ccc(OC)cc2)cc2c(=O)n3cccc(C)c3nc21 | 99 | 46 | 24
Cc1c(C(=O)N(C)C)sc2c1c(=O)n(Cc1ccccc1)c(=O)n2CC(=O)Nc1ccccc1F | 97 | 98 | 13
Cl.N#Cc1ccc2c(c1)CCN(CCC1CCC(NC(=O)c3cc4cccc([N+](=O)[O-])c4[nH]3)CC1)C2 (centres undefined) | 100 | 28 | 0
CCc1cccc(-n2c(=O)c3cccnc3n2CC(=O)NCc2ccccc2Cl)c1 | 98 | 19 | 25
Br.COc1ccc2c(c1)CCCC2C(C)NCC(O)c1cccc(C(F)(F)F)c1 (centres undefined) | 99 | 99 | 3
Cc1cc(C)c(O)c(-c2cc(C(=O)Nc3ccc(S(=O)(=O)N4CC(C)OC(C)C4)cc3)[nH]n2)c1 (centres undefined) | 95 | 16 | 31
Cc1ccc(NC(=O)c2cc([N+](=O)[O-])ccc2NCc2cccnc2)cc1Cl | 86 | 58 | 9
COc1cc(C(=O)N2CCOC(CCN3CCC4c5ccccc5CC43)(c3ccc(Cl)c(Cl)c3)C2)cc(OC)c1OC (centres undefined) | 88 | 82 | 32
CN1CCC(NCc2cccc(-c3cccc(S(=O)(=O)NCc4ccccc4)c3)c2)CC1.O=C(O)C(F)(F)F | 100 | 6 | 57
Fc1ccc(Nc2ccnc3cc(-c4ccc(CNCCN5CCOCC5)o4)ccc23)c(Cl)c1 | 100 | 99 | 34
CN1CCC(Oc2ccc(CN3CC[C@H](NC(=O)c4ccc(Cl)c(F)c4)C3)c3ccccc23)C1.O=C(O)C(F)(F)F (some centres undefined) | 100 | 65 | 51
Cc1ccc(Nc2nc(C)cc(NC3CC3)n2)cc1 | 97 | 15 | 0
Br.CC1(C)N=C(N)N=C(N)N1OCc1cccc(C#N)c1 | 94 | 2 | 57
Cc1cccc2nc(-c3cccc(-c4cccc(NC(=O)NC5CC5c5ccccc5)c4)c3)[nH]c12 (centres undefined) | 98 | 28 | 0
O=C(Nc1ccc(C(=O)N2CCN(CCN3CCN(c4cccc(C(F)(F)F)c4)CC3)CC2)cc1)c1cc(Cl)cc(Cl)c1 | 100 | 19 | 23
COc1cccc(-c2cc3nc4c(c(NCCCn5ccnc5)n3n2)CCCC4)c1 | 100 | 66 | 10
